The nature of experiment [1]: Quantitative High-Throughput drug screen in 47 multiple myeloma cell lines against the NCATS MIPE library collection: OCIMY5_PLB cell viability assay (AID 1918988). Note: nearly all actives have a fitted effect of over 65% in size. Note: potency is the fitted concentration of half-maximal effect. The method, boiled down:
(§1)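 500 cells/well; MIPE 4.0 drugs pin-transferred; 48 h, 37C, 5% CO2. CellTiter-Glo, 5 min RT, luminescence. Controls: DMSO 100%, media 0%.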

A short description of experiment [2]: Quantitative High-Throughput drug screen in 47 multiple myeloma cell lines against the NCATS MIPE library collection: OPM1_PLB cell viability assay (AID 1918989). Note: nearly all actives have a fitted effect of over 40% in size. Note: potency is the fitted concentration of half-maximal effect. The method, boiled down: as §1
Experiment [3] in a line: Quantitative High-Throughput drug screen in 47 multiple myeloma cell lines against the NCATS MIPE library collection: SKMM1_PLB cell viability assay (AID 1919863). Note: nearly all actives have a fitted effect of over 35% in size. Note: potency is the fitted concentration of half-maximal effect. As to conditions: SKMM1 myeloma viability, CellTiter-Glo ATP, 48 h; viability: stronger effect = lower value. The method, boiled down:
as §1
(Cellular ATP, detected with luciferase, serves as a proxy for viable cell number.)

Experiment [4] can be described thus: Quantitative High-Throughput drug screen in 47 multiple myeloma cell lines against the NCATS MIPE library collection: XG6_PLB cell viability assay (AID 1919865). Note: potency is the fitted concentration of half-maximal effect; nearly all actives have a fitted effect of over 40% in size. The gist of the method:
as §1

Experiment [5] can be described thus: Quantitative High-Throughput drug screen in 47 multiple myeloma cell lines against the NCATS MIPE library collection: VP6_DJ cell viability assay (AID 1919867). Note: potency is the fitted concentration of half-maximal effect; nearly all actives have a fitted effect of over 40% in size. The gist of the method: as §1
Experiment [6] can be described thus: Quantitative High-Throughput drug screen in 47 multiple myeloma cell lines against the NCATS MIPE library collection: PE2_PLB cell viability assay (AID 1919869). Note: nearly all actives have a fitted effect of over 35% in size. Note: potency is the fitted concentration of half-maximal effect. The method, boiled down: as §1
A short description of experiment [7]: Quantitative High-Throughput drug screen in 47 multiple myeloma cell lines against the NCATS MIPE library collection: RPMI8226_ATCC cell viability assay (AID 1919871). Note: nearly all actives have a fitted effect of over 30% in size. Note: potency is the fitted concentration of half-maximal effect. The method, boiled down: as §1
Experiment [8] is described as follows: Quantitative High-Throughput drug screen in 47 multiple myeloma cell lines against the NCATS MIPE library collection: OPM2_DSMZ cell viability assay (AID 1919872). Note: nearly all actives have a fitted effect of over 30% in size. Note: potency is the fitted concentration of half-maximal effect. The gist of the method:
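CellTiter-Glo ATP luminescence gave viability after 48 h compound treatment at 37C of 500 multiple myeloma cells per well. Normalisation used DMSO-only wells as 100% and media-only wells as 0% viability; primary qHTS of approved and investigational drugs.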

Experiment [9] in a line: Quantitative High-Throughput drug screen in 47 multiple myeloma cell lines against the NCATS MIPE library collection: KMS11_JCRBsus cell viability assay (AID 1919873). Note: nearly all actives have a fitted effect of over 50% in size. Note: potency is the fitted concentration of half-maximal effect. The gist of the method:
as §1

The nature of experiment [10]: qHTS drug screen for cell cycle checkpoint inhibitors in PARPi-resistant BRCA-mutant ovarian cancer cell lines. (AID 1963452; calls by dose curve). The note with it: PEO1/OlaR viability, CellTiter-Glo luminescence, 96 h, stronger effect = lower value. The gist of the method:
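PEO1, PEO4 and PEO1/OlaR ovarian cancer cells, 600 per well, exposed 96 h at 37C to a dilution series. Viability read by CellTiter-Glo luminescence, normalized to DMSO and empty wells; activity summarized as Z-AUC.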
In general terms: qHTS replaces the single test concentration by a dilution series.

Experiment [11] in a line: Quantitative High-Throughput drug screen in 47 multiple myeloma cell lines against the NCATS MIPE library collection: U266_ATCC cell viability assay (AID 1919864). Note: nearly all actives have a fitted effect of over 35% in size. Note: potency is the fitted concentration of half-maximal effect. The gist of the method:
as §1

Experiment [12] can be described thus: Quantitative High-Throughput drug screen in 47 multiple myeloma cell lines against the NCATS MIPE library collection: PCM6_Riken cell viability assay (AID 1919870). Note: nearly all actives have a fitted effect of over 30% in size. Note: potency is the fitted concentration of half-maximal effect. The gist of the method: as §1
A short description of experiment [13]: Quantitative High-Throughput drug screen in 47 multiple myeloma cell lines against the NCATS MIPE library collection: KMS28BM_JCRB cell viability assay (AID 1919874). Note: nearly all actives have a fitted effect of over 35% in size. Note: potency is the fitted concentration of half-maximal effect. The gist of the method: as §1
Experiment [14] is described as follows: qHTS for identification of novel therapeutic agents for treatment of microphthalmiaassociated transcription factor (MiT) renal cell carcinoma (RCC) (AID 1963991; calls by dose curve; note: potency is the fitted concentration of half-maximal effect). As to conditions: CellTiter-Glo, 48 h; for z-score: stronger effect = lower value. The method, boiled down:
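Three TFE3-fusion RCC cell lines (UOK109, UOK124, UOK145), 500 cells/well, were exposed to the 1912-compound MIPE 4.0 library for 48 hours at 37 C. Viability was read by CellTiter-Glo luminescence, normalised to DMSO (100%) and empty wells (0%), with 11-concentration curve fits.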

Experiment [15] in a line: Quantitative High-Throughput drug screen in 47 multiple myeloma cell lines against the NCATS MIPE library collection: UTMC2_PLB cell viability assay (AID 1919868). Note: potency is the fitted concentration of half-maximal effect; nearly all actives have a fitted effect of over 55% in size. The note with it: CellTiter-Glo ATP luminescence, 48 h; viability (% of DMSO control): at 45.8 µM (top of the series). The method, boiled down:
as §1

The mark [16] stands for this setting: measured here: PEO1 parental Z-AUC.
The mark [17] stands for this setting: TFE3-RCC UOK109 viability, measured here: UOK109 Z-AUC.
Where [18] appears, read: TFE3-RCC viability, measured here: UOK124 Z-AUC.
Where [19] appears, read: TFE3-RCC viability, measured here: UOK145 Z-AUC.

Experimental findings from PubChem BioAssay (NCATS) are described below.

Each structure is given as a SMILES string. Records with an inconclusive call do not appear. Activity calls are given as the source filed them. Unless noted, calls come from the whole dose curve; as a rule, active = well fitted cell-killing curve with a large enough effect; inconclusive = small, poorly fitted or top-dose-only effect, or effect the other way; inactive = no such curve, though single readings can be large or run the other way.

As for `COc1ccc(C(=O)c2c(C)n(CCN3CCOCC3)c3cc(I)ccc23)cc1`, the Potency was 9350 nM (active) in experiment [1]; 18700 nM (active) in [2]; 16600 nM (active) in experiment [3]; 10500 nM (active) in experiment [4]; 6620 nM (active) in [5]; 13200 nM (active) in experiment [6]. Besides, the Potency is 18700 nM (active) in experiment [7], 26400 nM (active) in experiment [8] and 23500 nM (active) in [9]. Besides, the Z-AUC in experiment [10] is -0.298 (inactive); in [10] (setting [16]), -0.515; in [10] (measured here: PEO4 Z-AUC), -0.461.
Turning to `CCN1C[C@]2(OC(=O)c3ccccc3NC(C)=O)CC[C@H](OC)[C@@]34[C@H]5CC6[C@@H](OC)C[C@](O)(C(C[C@@H]23)[C@@H]14)[C@@]5(O)[C@@H]6OC`, the Potency result in [1], in experiment [2], in [11], in [6], in experiment [12] and in experiment [7] was “inactive” each time. The Potency entry in [8], in experiment [9] and in experiment [13] was “inactive” in each case. Also, the Z-AUC in experiment [10] was 0.577 (inactive); in experiment [10] (setting [16]), 1.09; in experiment [10] (measured here: PEO4 Z-AUC), 1.24. For the same compound, the z-score in experiment [14] (setting [17]) is 0.543; in [14] (setting [18]), 0.783; in [14] (setting [19]) it was 0.781.
With `C[C@@]12OC(=O)[C@]1([C@@H](O)[C@@H]1C=CCCC1)NC(=O)[C@H]2CCCl`, the Potency in experiment [1] was 4.7 nM (active); in experiment [2] it was 1 nM (active); in [3], 105 nM (active); in experiment [11], 13.2 nM (active); in [6], 8.3 nM (active); in experiment [12] it was 10.5 nM (active). Moreover, the Potency in experiment [7] was 29.6 nM (active); in [8] it was 37.2 nM (active); in experiment [9], 6.6 nM (active); in experiment [13], 9.3 nM (active); in experiment [14] (TFE3-RCC UOK109 viability), 66.2 nM (active). The z-score in experiment [14] (setting [17]) is -1.51; in experiment [14] (setting [18]), -3.3; in [14] (setting [19]), -2.86.
On to `C=CCON=C(C[C@H]1O[C@@H]2O[C@]3(C)CC[C@@H]4[C@H](C)CC[C@@H]([C@H]1C)[C@@]24OO3)[C@H]1O[C@@H]2O[C@]3(C)CC[C@H]4[C@H](C)CC[C@@H]([C@@H]1C)[C@@]24OO3`, for which the Potency is 187 nM (active) in experiment [1]; 526 nM (active) in experiment [2]; 332 nM (active) in [11]; 264 nM (active) in experiment [4]; 166 nM (active) in experiment [5]; 372 nM (active) in experiment [15]. The Potency was 469 nM (active) in [6]; 526 nM (active) in experiment [12]; 235 nM (active) in experiment [7]; 187 nM (active) in [9]; 332 nM (active) in experiment [13].
With `Cc1[nH]nc2ccc(-c3cncc(OC[C@@H](N)Cc4c[nH]c5ccccc45)c3)cc12`, the Potency in [1] is 833 nM (active); in experiment [2], 1180 nM (active); in experiment [11] it was 83.3 nM (active); in experiment [4] it was 418 nM (active); in experiment [15], 372 nM (active); in [6] it was 935 nM (active). For the same compound, the Potency in experiment [12] is 264 nM (active); in experiment [7] it was 3320 nM (active); in experiment [8], 14800 nM (active); in experiment [9], 372 nM (active); in experiment [13], 296 nM (active). The Z-AUC is -2.34 (inactive) in experiment [10], -1.86 in experiment [10] (setting [16]) and -2.37 in experiment [10] (measured here: PEO4 Z-AUC).
In the case of `CCOC(=O)Nc1ccc(NCc2ccc(F)cc2)cc1N`, the Potency entry in experiment [1], in experiment [6], in experiment [8] and in [9] was “inactive” throughout. Besides, the Potency in [2] is 18700 nM (active); in experiment [11], 13200 nM (active). The viability (in general, a read-out of living cells in per cent, often relative to untreated cells) in experiment [3] was 119% (inactive). Further, the values for the Z-AUC in [10], in [10] (setting [16]) and in experiment [10] (measured here: PEO4 Z-AUC) were -0.328 (inactive), 0.0556 and 0.397, respectively.
